In PubChem BioAssay (NCI) one finds growth data, which are given here for seven compounds.

Among the test systems are SR leukemia; RPMI-8226 leukemia; OVCAR-8 ovarian; OVCAR-5 ovarian; OVCAR-4 ovarian; SK-OV-3 ovarian; IGROV1 ovarian; OVCAR-3 ovarian; HS 578T breast; NCI/ADR-RES ovarian; T-47D breast; BT-549 breast; MDA-MB-435 melanoma; SW-620 colon; MCF7 breast; HCT-116 colon; HCC-2998 colon; KM12 colon; MDA-MB-468 breast.
Holding throughout (test): NCI-60 one-dose screen, 48 h (100 = growth as untreated, 0 = no growth, -100 = all killed)
Settings in all cases: 10 µM unless noted

Compounds without any hit were thinned out: in the full panel of roughly 83,000, 20% have a hit.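 For each line, cells grew in 96-well plates with the test compound present at a single concentration for 48 hours.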 Values without a mark were called inactive. Active and inactive are the calls of the source. How the source made its calls: active means growth percent below 10; inactive means the rest.

For `N/C(=N\c1nc2ccccc2s1)NC(=O)Nc1ccc(Cl)cc1Cl`, the growth with SR leukemia is 5.8% (active); in the test with RPMI-8226 leukemia it was -1.62% (active); in the test with OVCAR-8 ovarian, -79.3% (active); in the test with OVCAR-5 ovarian it was -73.2% (active); with OVCAR-4 ovarian, -87.7% (active); in the test on SK-OV-3 ovarian it was -91.5% (active). For the same compound, the growth is -68.5% (active) in the test on IGROV1 ovarian; -95.5% (active) with OVCAR-3 ovarian; -26.7% (active) with HS 578T breast; -84.8% (active) in the test with NCI/ADR-RES ovarian; -10.7% (active) in the test with T-47D breast; -17.6% (active) in the test with BT-549 breast. Besides, the growth with MDA-MB-435 melanoma is -97.3% (active); with SW-620 colon, -67.9% (active); in the test with MCF7 breast it was -4.93% (active); in the test with HCT-116 colon, -79.6% (active); with HCC-2998 colon, -25.4% (active); in the test on KM12 colon it was -64.4% (active). In addition, the growth with MDA-MB-468 breast is -48.6% (active).

Take `CCOC(=O)COc1c(OC)c(OC)cc2oc(-c3cccc(C(=O)Nc4ccc(Cl)cc4)c3)cc(=O)c12`: the growth is 18.4% in the test on SR leukemia; 38.5% with RPMI-8226 leukemia; 52% in the test on OVCAR-8 ovarian; 81.4% with OVCAR-5 ovarian; 68.8% in the test with OVCAR-4 ovarian; 75.4% with SK-OV-3 ovarian. Also, the growth with IGROV1 ovarian was 54.4%; in the test on OVCAR-3 ovarian, 23.3%; in the test with HS 578T breast, 49.6%; with NCI/ADR-RES ovarian, 36.5%; in the test on T-47D breast, 47.5%; in the test with BT-549 breast, 21.2%. For the same compound, the growth was -11.8% (active) in the test on MDA-MB-435 melanoma; 37.6% in the test with SW-620 colon; 15.7% in the test with MCF7 breast; 22.7% in the test on HCT-116 colon; 76% with HCC-2998 colon; 16.2% in the test on KM12 colon. In addition, in the test with MDA-MB-468 breast, the growth was 68%.

With `C=C1CC[C@@H]2[C@]3(C)COC(c4cn[nH]c4-c4cccc(Br)c4)O[C@@H]3CC[C@@]2(C)[C@@H]1C/C=C1/C(=O)OCC1O` (some centres undefined), the growth with SR leukemia is 12.7%; in the test with RPMI-8226 leukemia, -6.49% (active); with OVCAR-8 ovarian, -42.5% (active); with OVCAR-5 ovarian, -76.2% (active); in the test with OVCAR-4 ovarian, 10.8%; with SK-OV-3 ovarian, -33% (active). The growth in the test on IGROV1 ovarian is -60.2% (active); with OVCAR-3 ovarian, -97.6% (active); in the test with HS 578T breast it was 5.38% (active); in the test on NCI/ADR-RES ovarian, -50.1% (active); in the test with T-47D breast, -6.99% (active); in the test on BT-549 breast, -94.2% (active). Also, the growth with MDA-MB-435 melanoma was -50.2% (active); in the test on SW-620 colon, -81.1% (active); in the test with HCT-116 colon, -95.9% (active); in the test on HCC-2998 colon it was -100% (active); with KM12 colon it was -67.1% (active); in the test with MDA-MB-468 breast, -95.4% (active).

In the case of `CCCn1cc(-c2nc(Nc3ccc(C(=O)NCCCCNc4cccc5c4C(=O)N(C4CCC(=O)NC4=O)C5=O)cc3)nc3[nH]ccc23)cn1` (centres undefined), the growth was 25.1% in the test on SR leukemia; 17.5% in the test on RPMI-8226 leukemia; 6.6% (active) with OVCAR-8 ovarian; 54.2% with OVCAR-5 ovarian; 9.82% (active) in the test with OVCAR-4 ovarian; 24.8% with SK-OV-3 ovarian. The growth is 7.36% (active) in the test with IGROV1 ovarian; 36.3% with OVCAR-3 ovarian; 6.24% (active) in the test on HS 578T breast; 95.6% in the test with NCI/ADR-RES ovarian; -11% (active) in the test with T-47D breast; -36.1% (active) in the test on BT-549 breast. The growth with MDA-MB-435 melanoma was 34.2%; in the test with SW-620 colon, 9.12% (active); with HCT-116 colon it was 72.3%; in the test on HCC-2998 colon, 5.84% (active); in the test with KM12 colon, 6.05% (active); in the test with MDA-MB-468 breast, -36.3% (active).

With `CCCCSc1nc(Nc2ccc(S(N)(=O)=O)cc2)c(C#N)c(-c2cc(OC)c(OC)c(OC)c2)n1`, the growth in the test with SR leukemia was 8.85% (active); in the test on RPMI-8226 leukemia, 10.7%; in the test with OVCAR-8 ovarian, 31.5%; in the test on OVCAR-5 ovarian, 53.7%; in the test on OVCAR-4 ovarian, 40.2%; in the test with SK-OV-3 ovarian it was 105%. The growth in the test with IGROV1 ovarian is 46.8%; in the test with OVCAR-3 ovarian, 49.8%; in the test with HS 578T breast, 67.8%; with NCI/ADR-RES ovarian, 32.5%; in the test with T-47D breast it was 15.2%; with BT-549 breast, 44.3%. For the same compound, the growth is 33% with MDA-MB-435 melanoma; 48.6% in the test on SW-620 colon; 21.8% in the test with HCT-116 colon; 65% in the test with HCC-2998 colon; 26.6% with KM12 colon; 61.2% in the test on MDA-MB-468 breast.

For the compound `CCCCCCn1c(O)c(N=Nc2nc(-c3cc4ccccc4oc3=O)cs2)c2ccccc21`, the growth was 12% in the test with SR leukemia; 60.9% in the test on RPMI-8226 leukemia; 34.1% with OVCAR-8 ovarian; -53.2% (active) in the test on OVCAR-5 ovarian; -48.2% (active) with OVCAR-4 ovarian; 96.9% in the test on SK-OV-3 ovarian. In addition, the growth was -62.4% (active) with IGROV1 ovarian; -94.9% (active) in the test with OVCAR-3 ovarian; 60.5% with HS 578T breast; 50.2% with NCI/ADR-RES ovarian; -12% (active) in the test with T-47D breast; -20.5% (active) in the test on BT-549 breast. Moreover, the growth in the test on MDA-MB-435 melanoma is 26.3%; in the test with SW-620 colon it was 56.2%; in the test with MCF7 breast it was -18% (active); in the test with HCT-116 colon, -51.7% (active); in the test with HCC-2998 colon, 37.8%; in the test on KM12 colon it was 13.6%. The growth in the test on MDA-MB-468 breast was 45.3%.

Consider `C=C1CC[C@@H]2[C@]3(C)COC(c4cn[nH]c4-c4ccc(Br)cc4)O[C@@H]3CC[C@@]2(C)[C@@H]1C/C=C1/C(=O)OCC1O` (some centres undefined), for which the growth in the test with SR leukemia is 3.62% (active); in the test on RPMI-8226 leukemia it was 3.94% (active); in the test with OVCAR-8 ovarian, -9.48% (active); in the test on OVCAR-5 ovarian it was -75.9% (active); in the test with OVCAR-4 ovarian, 8.76% (active); in the test with SK-OV-3 ovarian, -31.8% (active). For the same compound, the growth in the test on IGROV1 ovarian is -44.9% (active); in the test with OVCAR-3 ovarian, -78.9% (active); in the test with HS 578T breast it was 19.1%; with NCI/ADR-RES ovarian, -40% (active); in the test on T-47D breast, 12.2%; in the test with BT-549 breast, -96.6% (active). For the same compound, the growth is -64.4% (active) in the test with MDA-MB-435 melanoma; -70.5% (active) in the test on SW-620 colon; -93.5% (active) in the test with HCT-116 colon; -98% (active) in the test with HCC-2998 colon; -64.3% (active) in the test with KM12 colon; -85.9% (active) in the test with MDA-MB-468 breast.
